Laboratory results reported in PubChem BioAssay (EPA / NIEHS).
Calls of active or inactive are those of the source. How the source made its calls: active means hit-call score of the fitted dose curve at least 0.9, where 1 is the maximum; inactive means score below 0.9.

What was measured:
[1] = ATG_E_Box_CIS: Attagene CIS-FACTORIAL HepG2 Assay for human Enhancer Box (E-box) (AID 2282936); conditions: HepG2 E-box cis-reporter transcription, actives raise or lower the signal
In short: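 Fluorescent reporter fragments separated by capillary electrophoresis gave the signal; mRNA came from HepG2 cells transfected with cis-element reporters and treated 24 h. Curves fitted bidirectionally relative to DMSO controls.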

[2] = ATG_M_61_CIS: Attagene CIS-FACTORIAL HepG2 Assay for M61 Transcription Factor (Internal Marker) (AID 2282937); conditions: HepG2 Attagene CIS-FACTORIAL M61 internal marker reporter; actives raise or lower the signal
In short: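 Cells were transfected with reporter units under cis-regulatory promoters, treated with chemicals for 24 h, then lysed for RNA. Reporter transcripts were quantified by RT-PCR and capillary electrophoresis, and activity was fitted bidirectionally against DMSO.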

[3] = ATG_EGR_CIS: Attagene CIS-FACTORIAL HepG2 Assay for human Early Growth Response 1 (EGR1) (AID 2282938); conditions: HepG2 Attagene CIS-FACTORIAL EGR reporter mRNA; actives raise or lower the signal
In short: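 Endogenous TF activity in HepG2 liver cells was gauged through cis-promoter reporter constructs transiently transfected. After 24 h dosing, reporter mRNA was quantified by RT-PCR and capillary electrophoresis, and curves fitted in both directions versus DMSO.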

[4] = ATG_M_19_CIS: Attagene CIS-FACTORIAL HepG2 Assay for M19 Transcription Factor (Internal Marker) (AID 2282939); conditions: HepG2 Attagene CIS-FACTORIAL M19 internal marker reporter; actives raise or lower the signal
In short: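 Readout: fluorescent reporter-transcript fragments by capillary electrophoresis after RT-PCR. Human HepG2 liver cells carried transfected MRTU constructs reporting endogenous transcription-factor activity; exposure 24 h. Gain or loss of signal fitted relative to DMSO.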

[5] = ATG_ERE_CIS: Attagene CIS-FACTORIAL HepG2 Assay for Estrogen Response Element (ERE) (AID 2282940); conditions: HepG2 ERE cis-reporter, Attagene RNA transcript; actives raise or lower the signal
In short: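 Readout: reporter mRNA induction by RT-PCR, FAM-labelled primer extension, HpaI digestion and capillary electrophoresis, 24 h after dosing transfected HepG2 cells. Endogenous transcription factors act on cis-element-regulated reporters. Gain or loss fitted against DMSO.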

[6] = ATG_Ets_CIS: Attagene CIS-FACTORIAL HepG2 Assay for human Erythroblast Transformation Specific (ETS) (AID 2282941); conditions: HepG2 ETS cis-reporter transcription, actives raise or lower the signal
In short: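 Endogenous transcription factor activity read as reporter mRNA via RT-PCR and capillary electrophoresis, with gain or loss fitted bidirectionally against DMSO. Human HepG2 liver cells, transiently transfected CIS reporter constructs, 24 h exposure.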

[7] = biological target: Hepatocyte nuclear factor 3-beta (Homo sapiens) (UniProt Q9Y261); assay: ATG_FoxA2_CIS: Attagene CIS-FACTORIAL HepG2 Assay for human Forkhead box A2 (FOXA2) (AID 2282942); conditions: HepG2 cis-reporter transcription factor activity, 24 h; actives raise or lower the signal
Sequence of Hepatocyte nuclear factor 3-beta (Homo sapiens) (Q9Y261 whole entry, looked up): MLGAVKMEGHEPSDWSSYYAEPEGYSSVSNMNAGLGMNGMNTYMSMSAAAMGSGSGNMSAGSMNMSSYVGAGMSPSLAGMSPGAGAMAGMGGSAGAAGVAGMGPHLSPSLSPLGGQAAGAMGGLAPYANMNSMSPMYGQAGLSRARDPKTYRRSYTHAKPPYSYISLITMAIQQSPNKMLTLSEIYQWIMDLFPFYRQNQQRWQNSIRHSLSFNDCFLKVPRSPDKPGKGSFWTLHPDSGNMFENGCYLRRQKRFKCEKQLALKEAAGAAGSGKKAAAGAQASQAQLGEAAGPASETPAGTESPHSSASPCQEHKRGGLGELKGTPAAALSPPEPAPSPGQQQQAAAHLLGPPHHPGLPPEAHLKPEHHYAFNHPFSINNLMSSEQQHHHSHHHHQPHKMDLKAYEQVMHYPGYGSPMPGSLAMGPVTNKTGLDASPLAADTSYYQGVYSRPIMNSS
In short: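 Endogenous transcription factor activity was read in HepG2 cells carrying transiently transfected cis-promoter reporter units. After 24 h dosing, reporter mRNA was quantified by RT-PCR and capillary electrophoresis, and values fitted bidirectionally versus DMSO.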

[8] = ATG_FoxO_CIS: Attagene CIS-FACTORIAL HepG2 Assay for human Forkhead box O (FoxO) (AID 2282943); conditions: HepG2 Attagene cis-reporter, FoxO element, mRNA; actives raise or lower the signal
In short: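 Endogenous transcription factor activity read from multiplexed cis-promoter reporter transcripts in transiently transfected HepG2, 24 h after dosing. Reporter RNA measured via RT-PCR plus capillary electrophoresis of FAM-labeled products; gain or loss relative to DMSO.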

[9] = ATG_GATA_CIS: Attagene CIS-FACTORIAL HepG2 Assay for human GATA Binding Protein (AID 2282944); conditions: HepG2 GATA cis-element reporter, Attagene multiplex mRNA; actives raise or lower the signal
In short: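 Read-out: fluorescent reporter mRNA fragments resolved by capillary electrophoresis after RT-PCR. Human liver HepG2 cells carried transiently transfected cis-regulated reporter constructs; chemicals incubated 24 h; gain or loss of signal fitted relative to DMSO.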

[10] = ATG_GLI_CIS: Attagene CIS-FACTORIAL HepG2 Assay for human Zinc Finger Protein GLI1 (AID 2282945); conditions: HepG2, Attagene cis-factorial reporter mRNA, GLI element; actives raise or lower the signal
In short: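 Bidirectional curve fits relative to DMSO, using reporter mRNA levels from RT-PCR plus capillary electrophoresis. Cells were HepG2 transiently carrying cis-regulated reporter constructs, harvested 24 h after dosing.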

Measured: AC50

CCCCC(CC)COC(=O)c1ccccc1O (stereo unspecified)
active: [5] 32.5 µM
inactive: all other assays above

CO[Si](OC)(OC)c1ccccc1
inactive: all assays above

COC(=O)c1sccc1S(N)(=O)=O
inactive: all assays above

C[C@]12CCC(=O)C=C1CC[C@@H]1[C@@H]2C(=O)C[C@@]2(C)[C@H]1CC[C@]2(O)C(=O)CO
not listed: [7]
inactive: all other assays above

O=C(Nc1ccccc1SSc1ccccc1NC(=O)c1ccccc1)c1ccccc1
active: [10] 100 µM
not listed: [7]
inactive: all other assays above

CC(C)(C)c1ccc(OC(=O)c2ccccc2O)cc1
active: [5] 7.32 µM
not listed: [7]
inactive: all other assays above

O=C(O)c1cc(Cl)cc([N+](=O)[O-])c1Cl
not listed: [9]
inactive: all other assays above

Cc1ccc(C2OC[C@@H]3OC(c4ccc(C)cc4)O[C@H]([C@H](O)CO)[C@@H]3O2)cc1 (stereo partly specified)
not listed: [9]
inactive: all other assays above

NNC(=O)c1cccc(C(=O)NN)c1
inactive: all assays above

O=C1CC2CC1C1CCCC21 (stereo unspecified)
active: [5] 19.8 µM
not listed: [9]
inactive: all other assays above

CCOc1ccc(N)c([N+](=O)[O-])c1
not listed: [9]
inactive: all other assays above

CC(=O)Nc1nnc(S(N)(=O)=O)s1
not listed: [9]
inactive: all other assays above

O=C(OCC1CCC2OC2C1)C1CCC2OC2C1 (stereo unspecified)
not listed: [9]
inactive: all other assays above
